Assay outcomes deposited in PubChem by Sanford-Burnham Center for Chemical Genomics.
HIF-2a block = HIF-2a reporter inhibitors, primary screen, luminescence, 786-0 RCC cells; 786-0 RCC cells HIF-2a reporter, luciferase luminescence, overnight; inhibition, % at 18.8 µM; hit rate 0.72% among 360,000; AID 624352, 2012;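 active = inhibition of the luminescence signal of 40% or more relative to plate controls, in a single-dose primary screen at 18.75 µM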
CF NFkB inh = inhibitors of PAF-induced NF-kB signaling, primary screen, cell-based, GFP fluorescence, uHTS; KKLEB NF-kB-GFP reporter, GFP fluorescence overnight; inhibition, % at 5 µM; hit rate 0.86% among 360,000;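 active = at least 50% inhibition at 5 µM, scaled per plate between neutral and stimulator controls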;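 note: PAF is a Pseudomonas aeruginosa culture filtrate used as stimulus; plate controls were PAF-stimulated DMSO wells for no effect and unstimulated DMSO wells for full effect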
KKLEB cytotox = cytotoxicity in KKLEB CF airway cells, primary screen, cytotoxicity control for CF NF-kB inhibitor project, cell-based, uHTS, fluorescence assay plates | activity change (cytotoxicity), % at 5 µM | hit rate 0.36% among 360,000 | KKLEB CF airway cells viability, ATPlite luminescence, overnight; hits give low values; cells stimulated with P. aeruginosa culture filtrate;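 active = corrected activity change at or below -50% at 5 µM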
Peg3 prom inh-1 = Peg3 promoter-driven luciferase inhibitors, primary screen, cell-based, HeLa, luciferase luminescence; HeLa PEG-Prom luciferase reporter, overnight; inhibition, % at 20 µM; hit rate 1.7% among 360,000;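 active = inhibition of at least 50% at 20 µM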
TWEAK-Fn14 inh = inhibitors of TWEAK-Fn14 signaling, primary screen, luciferase reporter cells, uHTS; AID 1159606, 2016; inhibition, % at 10 µM; hit rate 2% among 360,000; TWEAK-stimulated Fn14 reporter cells, luciferase luminescence, 8 h; in the data active = inhibition above about 50%
TROY signal inh = inhibitors of TROY-driven NF-kB signaling, primary screen, Q293 LMP1-TROYcd cells, NF-kB luciferase, uHTS | hit rate 0.98% among 360,000 | inhibition, % at 10 µM | Q293 LMP1-TROYcd NF-kB luciferase reporter, 4 h | AID 1347056, 2019;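 active = compounds whose plate-normalised and pattern-corrected inhibition of the luciferase reporter signal at the single screening dose is 50% or more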
Peg3 prom inh-2 = Peg3 promoter reporter inhibitors, retest, confirmation, cell-based, HeLa, luciferase reporter, single concentration; shares compounds with Peg3 prom inh-1; HeLa PEG-Prom luciferase reporter, luminescence, overnight; inhibition, % at 20 µM; hit rate 84% among 1,300;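 active = at 20 µM dose, 40% or more inhibition averaged across four replicates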
CF NFkB conf = inhibitors of PAF-induced NF-kB signaling, retest, confirmation, cell-based, GFP fluorescence, single concentration | AID 602472, 2012 | shares compounds with CF NFkB inh | KKLEB CF airway cells, overnight | hit rate 64% among 1,300 | inhibition, % at 5 µM; in the data active = inhibition above about 40%;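 note: stimulus PAF is a Pseudomonas aeruginosa filtrate and not platelet activating factor; plate controls were DMSO wells with stimulus for no effect and unstimulated DMSO wells for full effect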
Mdm2 MdmX conf = retested Mdm2-MdmX interaction blockers, confirmation, cell-based, luminescence, single concentration, set 2 | SaOS-2 split-luciferase Mdm2/MdmX complementation | hit rate 99% among 740 | inhibition, % at 8 µM | AID 504601, 2011 | shares compounds with HIF-2a block;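 active = mean inhibition of the luminescence signal across two replicates at or above 26 percent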
HIF-2a inh conf = HIF-2a reporter inhibitor retest, confirmation, luminescence, 786-0 RCC cells. hit rate 56% among 1,800. HIF-2a luciferase reporter luminescence, overnight. shares compounds with HIF-2a block. inhibition, % at 18.8 µM;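 active = mean inhibition across four replicates of at least 40 percent at the single tested concentration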
HIF-1a cs = HIF-1a luciferase reporter signal reduction – MiaPaCa-2 cells, single concentration, counter-screen for HIF-2a inhibitor project, confirmation. shares compounds with HIF-2a block. MiaPaCa-2 HIF-1a luciferase reporter, desferoxamine, overnight. inhibition, % at 18.8 µM. hit rate 72% among 1,800. AID 651589, 2012;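 active = mean inhibition of the reporter signal across four replicates at the single tested dose of 50% or more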
Starred values were filed as active, the others as inactive. A selection: hits, their analogues and other compounds. The true share with any hit is near 4%.

How did O=C(NC1=NCCS1)C1COc2ccccc2O1 (configuration not stated) do in these assays?
HIF-2a block: 83*; CF NFkB inh: 5; KKLEB cytotox: -14; Peg3 prom inh-1: 106*; TWEAK-Fn14 inh: 106*; TROY signal inh: 86*; Peg3 prom inh-2: 82*; HIF-2a inh conf: 90*; HIF-1a cs: 85*

Results for CCn1c(SCC(=O)N/N=C/c2ccc(OC)c(OC)c2)nc2ccccc21 ?
HIF-2a block: -5; CF NFkB inh: 12; KKLEB cytotox: -13; Peg3 prom inh-1: -4; TWEAK-Fn14 inh: 10; TROY signal inh: -4

How did Cc1cc(C(=O)COC(=O)c2ccccc2O)c(C)n1CC1CCCO1 (configuration not stated) do in these assays?
HIF-2a block: 90*; CF NFkB inh: 31; KKLEB cytotox: -22; Peg3 prom inh-1: 85*; TWEAK-Fn14 inh: 106*; TROY signal inh: 90*; Peg3 prom inh-2: 92*; HIF-2a inh conf: 95*; HIF-1a cs: 98*

What do the screens show for `O=C(O)c1cc(N/N=C/C(Cl)=C/c2ccccc2)ccc1Cl`?
HIF-2a block: 29; CF NFkB inh: 2; KKLEB cytotox: 2; Peg3 prom inh-1: 44; TWEAK-Fn14 inh: 8; TROY signal inh: -80

Results for COc1cccc(-c2nnc3n2N=C(C(C)(C)C)CS3)c1 ?
HIF-2a block: 27; CF NFkB inh: 94*; KKLEB cytotox: -24; Peg3 prom inh-1: 98*; TWEAK-Fn14 inh: 92*; TROY signal inh: 64*; Peg3 prom inh-2: 75*; CF NFkB conf: 98*; Mdm2 MdmX conf: 103*

How did O=C1CCCCC(=O)[C@H](OC(=O)c2ccccc2)C[C@H](c2ccccc2)O1 do in these assays?
HIF-2a block: 5; TWEAK-Fn14 inh: 14; TROY signal inh: -7

How did C(=Cc1cnc2ccccc2n1)c1ccc2c(c1)OCO2 do in these assays?
HIF-2a block: 59*; CF NFkB inh: -31; KKLEB cytotox: -65*; Peg3 prom inh-1: 69*; TWEAK-Fn14 inh: 98*; TROY signal inh: 81*; Peg3 prom inh-2: 85*; HIF-2a inh conf: 92*; HIF-1a cs: 99*

How did NC(=O)c1cccc(Nc2nc(C(N)COCc3ccccc3)cs2)n1 (configuration not stated) do in these assays?
HIF-2a block: 7; CF NFkB inh: 4; KKLEB cytotox: -19; Peg3 prom inh-1: -6; TWEAK-Fn14 inh: -24; TROY signal inh: -8

What do the screens show for `CCOc1cc(/C=C\[N+](=O)[O-])ccc1OCC(=O)Nc1ccccc1C`?
HIF-2a block: 96*; CF NFkB inh: -22; KKLEB cytotox: -1; Peg3 prom inh-1: 115*; TWEAK-Fn14 inh: -27; TROY signal inh: 12; Peg3 prom inh-2: 91*; Mdm2 MdmX conf: 100*; HIF-2a inh conf: 26; HIF-1a cs: 106*
